Composite z-score, composite Z-score and z-score data for six compounds are collected here from PubChem BioAssay.

SMILES strings stand for the structures. Activity calls are given as the source filed them.

One test deals with Albumin (Bos taurus) (UniProt P02769). Kind of test: compounds binding labelled BSA control protein – biochemical, small-molecule microarray, Alexa647 label, 635/667 nm fluorescence, artefact control for SMM control protein annotation, profiling panel (AID 1118).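 Note: score merges 667 nm emission intensity and signal-to-noise per printed compound spot.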 The note with it: BSA-A647 binding, fluorescence 635 nm, higher = more signal.
Sequence of Albumin (Bos taurus) (P02769 whole entry, looked up): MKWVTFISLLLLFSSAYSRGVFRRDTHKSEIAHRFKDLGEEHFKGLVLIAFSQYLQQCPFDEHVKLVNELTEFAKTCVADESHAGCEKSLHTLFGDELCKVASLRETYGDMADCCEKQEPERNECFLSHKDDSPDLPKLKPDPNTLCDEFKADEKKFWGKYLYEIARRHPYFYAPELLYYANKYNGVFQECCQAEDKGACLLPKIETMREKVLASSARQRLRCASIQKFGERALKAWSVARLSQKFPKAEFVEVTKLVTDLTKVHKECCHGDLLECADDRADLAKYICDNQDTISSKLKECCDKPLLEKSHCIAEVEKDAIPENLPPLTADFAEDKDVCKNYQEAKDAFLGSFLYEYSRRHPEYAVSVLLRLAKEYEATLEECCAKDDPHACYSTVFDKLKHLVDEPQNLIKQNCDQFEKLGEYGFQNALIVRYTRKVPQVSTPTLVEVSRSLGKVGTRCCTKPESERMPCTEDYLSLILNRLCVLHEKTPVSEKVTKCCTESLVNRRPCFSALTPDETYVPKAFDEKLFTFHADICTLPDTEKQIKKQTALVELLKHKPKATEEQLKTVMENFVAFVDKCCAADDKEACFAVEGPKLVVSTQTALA
Test [1] is described as follows: probe aXIP binding to arrayed compounds – biochemical, NeuroSMM set, 635/667 nm fluorescence, primary screen (AID 1119).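 Note: probe is the protein aXip251-270 applied at 1 µg/mL to compound-printed slides; binding of probe to printed compounds measured as 667 nm fluorescence plus signal to noise.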 The note with it: small-molecule microarray, higher = more signal, called active from +8 up or from −8 down.
The nature of test [2]: probe aNOTCH3 binding on compound microarray – biochemical, small-molecule microarray, 635/667 nm fluorescence, primary screen (AID 1120).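 Note: probe is a biotin-tagged antibody raised against NOTCH3 rather than NOTCH3 protein; score merges spot fluorescence near 667 nm with spot signal to noise.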 The note with it: higher = more signal.
Test [3] in a line: probe aNOTCH2 binding on compound microarray – biochemical, small-molecule microarray, 635/667 nm fluorescence, primary screen (AID 1121).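 Note: score merges feature fluorescence read at 667 nm with its signal to noise.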 As to conditions: higher = more signal.
The target of test [4] is Carbonic anhydrase 2 (Homo sapiens) (UniProt P00918). Kind of test: compounds binding carbonic anhydrase 2 – biochemical, small-molecule microarray, Alexa647-labelled CAII, profiling panel (AID 1122). As to conditions: CAII-A647 binding fluorescence, higher = more signal.
Test [5] is described as follows: COS7 lysate on small-molecule microarray, probe aHis, 635 nm (AID 1123).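 Note: z-score combines 667nm fluorescence intensity with signal-to-noise per printed compound spot.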 As to conditions: COS7 cell lysate, fluorescence, higher = more signal.
A short description of test [6]: probe aLAP1 signal on lysate-treated microarray – cell lysate, small-molecule microarray, COS7 lysate, primary screen (AID 1124).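 Note: lysate comes from COS7 cells expressing LAP1 and is applied at 0.3 µg/mL; score merges spot fluorescence near 667 nm with signal-to-noise over triplicate slides.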 The note with it: probe aLAP1, fluorescence, higher = more signal.
The next test has as its system Sam68 (KHDRBS1). The experiment in a line: compounds binding KHDRBS1 protein – biochemical, small-molecule microarray, 635 nm fluorescence, primary screen (AID 1125).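 Note: score merges 667 nm channel intensity with signal to noise over triplicate slides.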 The note with it: higher = more signal.
The subject of test [7] is Chordin-like protein 2 (CHRDL2). Kind of test: compounds binding chordin-like 2 – biochemical, small-molecule microarray, 635 nm fluorescence, primary screen (AID 1126).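 Note: printed compound slides probed with Chrdl2 protein at 4 µg/mL for 1 h at 4 C; score merges 667 nm emission intensity with signal to noise over three replicate slides.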 The note with it: fluorescence 635 nm, higher = more signal.
Test [8] addresses Concanavalin-A (Canavalia ensiformis) (UniProt P02866). Kind of test: compounds binding concanavalin A lectin – biochemical, small-molecule microarray, Alexa647 label, 635 nm, artefact control for SMM control protein annotation, primary screen (AID 1127).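 Note: z combines 667 nm emission intensity with signal-to-noise across three replicate slides.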 As to conditions: ConA-A647 binding fluorescence, higher = more signal.
Test [9] in a line: compounds binding Alexa647 anti-His antibody – biochemical, small-molecule microarray, 635 nm fluorescence, artefact control for SMM control protein annotation, primary screen (AID 1128).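 Note: score merges feature fluorescence with signal-to-noise for each printed compound spot.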 The note with it: higher = more signal.
Test [10] has as its system Human papillomavirus type 1a E7 protein (residues 1-88). Kind of test: HPV1a E7 small-molecule binders, primary screen, biochemical, small-molecule microarray, residues 1-88, 635 nm (AID 1129). The note with it: small-molecule microarray binding, fluorescence 635 nm; higher = more signal.
Test [11] has as its target Focal adhesion kinase 1 (Homo sapiens) (UniProt Q05397). Kind of test: PTK2 protein binding on printed compound slides – biochemical, small-molecule microarray, 635/667 nm fluorescence, BSA, DTT, primary screen (AID 1130).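 Note: composite of spot emission at 667 nm and signal to noise over triplicate slides.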 The note with it: 635 nm fluorescence, higher = more signal.
Test [12] has as its system Fibrinogen (Alexa647-labelled). Kind of test: Alexa647-fibrinogen binding to printed small molecules – biochemical, small-molecule microarray, 635/667 nm fluorescence, artefact control for SMM control-protein annotation, profiling panel (AID 1131).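 Note: z-score merges 667 nm fluorescence with per-spot signal-to-noise over triplicate slides.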 As to conditions: fibrinogen-A647 binding fluorescence, higher = more signal.
In test [13] the target is Follistatin (Homo sapiens) (UniProt P19883). The experiment in a line: FST protein binding to printed compounds – biochemical, small-molecule microarray, 635/667 nm fluorescence, primary screen (AID 1132). The note with it: 635 nm fluorescence, higher = more signal.
Sequence of Follistatin (Homo sapiens) (P19883 whole entry, looked up): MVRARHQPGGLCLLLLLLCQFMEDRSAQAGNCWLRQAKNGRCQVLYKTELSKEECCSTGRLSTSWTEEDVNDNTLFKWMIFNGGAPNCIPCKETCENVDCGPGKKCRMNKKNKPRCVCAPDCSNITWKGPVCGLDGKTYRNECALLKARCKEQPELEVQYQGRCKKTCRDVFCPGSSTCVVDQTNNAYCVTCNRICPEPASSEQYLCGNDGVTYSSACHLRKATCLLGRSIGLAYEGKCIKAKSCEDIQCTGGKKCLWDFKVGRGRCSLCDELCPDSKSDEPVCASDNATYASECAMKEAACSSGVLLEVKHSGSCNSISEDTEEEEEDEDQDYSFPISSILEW
Test [14] addresses Fibroblast growth factor 2 (Homo sapiens) (UniProt P09038). Kind of test: basic fibroblast growth factor binding to printed compounds – biochemical, small-molecule microarray, 635/667 nm fluorescence, primary screen (AID 1133). The note with it: FGF2, fluorescence 635/667, higher = more signal.
The nature of test [15]: JC-1 mitochondrial potential readout, lung cancer cells – cell-based, A549, JC-1 fluorescence, basal, 24 h, 100 nL, profiling panel (AID 1138).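 Note: A549 lung adenocarcinoma cells under basal conditions with no added stimulus; test concentration not given here.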 As to conditions: higher = more signal.
The next test has as its system Lefty1. The experiment in a line: Lefty1 protein binding to printed compounds – biochemical, small-molecule microarray, 635/667 nm fluorescence, primary screen (AID 1139). The note with it: fluorescence 635/667, higher = more signal.
In test [16] the test system is wheat germ agglutinin (Triticum aestivum), Alexa647-labelled. Kind of test: Alexa647-WGA lectin binding to printed small molecules – biochemical, small-molecule microarray, 635/667 nm fluorescence, artefact control for SMM control-protein annotation, profiling panel (AID 1140).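 Note: score merges 667 nm feature emission with signal to noise over triplicate slides.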 As to conditions: WGA-A647 binding, 635 nm fluorescence, higher = more signal.
Test [17] deals with Luciferin 4-monooxygenase (Photinus pyralis) (UniProt P08659). Kind of test: inhibition of purified Photinus pyralis luciferase – biochemical, luminescence, purified enzyme, 2006 set, primary screen (AID 1141).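 Note: cell-free assay with purified firefly luciferase at 100 ng per well in PBS; test concentration not given here.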 As to conditions: purified firefly luciferase, SteadyGlo luminescence, 30 min; higher = more signal, called active from +8 up or from −8 down.
Sequence of Luciferin 4-monooxygenase (Photinus pyralis) (P08659 whole entry, looked up): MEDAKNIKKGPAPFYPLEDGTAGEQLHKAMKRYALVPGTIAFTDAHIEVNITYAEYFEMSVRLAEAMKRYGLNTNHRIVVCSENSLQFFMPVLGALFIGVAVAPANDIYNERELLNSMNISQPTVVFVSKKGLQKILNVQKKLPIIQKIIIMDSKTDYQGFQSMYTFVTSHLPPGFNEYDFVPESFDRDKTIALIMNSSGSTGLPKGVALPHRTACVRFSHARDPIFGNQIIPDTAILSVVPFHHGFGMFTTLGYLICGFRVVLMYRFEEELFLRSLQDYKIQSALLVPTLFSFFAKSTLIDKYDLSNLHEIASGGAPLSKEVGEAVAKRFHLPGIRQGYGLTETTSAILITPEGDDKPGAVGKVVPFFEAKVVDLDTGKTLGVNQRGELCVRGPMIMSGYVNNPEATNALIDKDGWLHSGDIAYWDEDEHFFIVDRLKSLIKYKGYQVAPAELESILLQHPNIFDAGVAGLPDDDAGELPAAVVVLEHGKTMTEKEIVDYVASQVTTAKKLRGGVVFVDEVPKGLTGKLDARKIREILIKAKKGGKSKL

Sequence of Fibroblast growth factor 2 (Homo sapiens) (P09038 whole entry, looked up): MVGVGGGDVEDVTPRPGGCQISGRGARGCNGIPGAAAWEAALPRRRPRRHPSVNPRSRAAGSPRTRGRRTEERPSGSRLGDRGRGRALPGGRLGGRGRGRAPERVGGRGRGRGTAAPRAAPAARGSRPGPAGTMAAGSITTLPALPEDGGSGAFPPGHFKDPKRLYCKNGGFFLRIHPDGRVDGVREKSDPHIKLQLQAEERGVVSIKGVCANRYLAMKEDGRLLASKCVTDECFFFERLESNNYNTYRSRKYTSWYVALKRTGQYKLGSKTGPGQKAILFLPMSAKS
Sequence of Concanavalin-A (Canavalia ensiformis) (P02866 whole entry, looked up): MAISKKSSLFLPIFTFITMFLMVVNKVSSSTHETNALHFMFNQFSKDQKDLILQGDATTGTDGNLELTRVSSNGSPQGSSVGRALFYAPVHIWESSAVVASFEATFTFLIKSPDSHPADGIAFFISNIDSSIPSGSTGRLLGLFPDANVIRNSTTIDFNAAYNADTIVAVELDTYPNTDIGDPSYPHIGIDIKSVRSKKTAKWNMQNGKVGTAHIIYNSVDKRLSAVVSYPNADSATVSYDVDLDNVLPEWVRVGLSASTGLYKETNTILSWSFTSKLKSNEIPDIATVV
Sequence of Focal adhesion kinase 1 (Homo sapiens) (Q05397 whole entry, looked up): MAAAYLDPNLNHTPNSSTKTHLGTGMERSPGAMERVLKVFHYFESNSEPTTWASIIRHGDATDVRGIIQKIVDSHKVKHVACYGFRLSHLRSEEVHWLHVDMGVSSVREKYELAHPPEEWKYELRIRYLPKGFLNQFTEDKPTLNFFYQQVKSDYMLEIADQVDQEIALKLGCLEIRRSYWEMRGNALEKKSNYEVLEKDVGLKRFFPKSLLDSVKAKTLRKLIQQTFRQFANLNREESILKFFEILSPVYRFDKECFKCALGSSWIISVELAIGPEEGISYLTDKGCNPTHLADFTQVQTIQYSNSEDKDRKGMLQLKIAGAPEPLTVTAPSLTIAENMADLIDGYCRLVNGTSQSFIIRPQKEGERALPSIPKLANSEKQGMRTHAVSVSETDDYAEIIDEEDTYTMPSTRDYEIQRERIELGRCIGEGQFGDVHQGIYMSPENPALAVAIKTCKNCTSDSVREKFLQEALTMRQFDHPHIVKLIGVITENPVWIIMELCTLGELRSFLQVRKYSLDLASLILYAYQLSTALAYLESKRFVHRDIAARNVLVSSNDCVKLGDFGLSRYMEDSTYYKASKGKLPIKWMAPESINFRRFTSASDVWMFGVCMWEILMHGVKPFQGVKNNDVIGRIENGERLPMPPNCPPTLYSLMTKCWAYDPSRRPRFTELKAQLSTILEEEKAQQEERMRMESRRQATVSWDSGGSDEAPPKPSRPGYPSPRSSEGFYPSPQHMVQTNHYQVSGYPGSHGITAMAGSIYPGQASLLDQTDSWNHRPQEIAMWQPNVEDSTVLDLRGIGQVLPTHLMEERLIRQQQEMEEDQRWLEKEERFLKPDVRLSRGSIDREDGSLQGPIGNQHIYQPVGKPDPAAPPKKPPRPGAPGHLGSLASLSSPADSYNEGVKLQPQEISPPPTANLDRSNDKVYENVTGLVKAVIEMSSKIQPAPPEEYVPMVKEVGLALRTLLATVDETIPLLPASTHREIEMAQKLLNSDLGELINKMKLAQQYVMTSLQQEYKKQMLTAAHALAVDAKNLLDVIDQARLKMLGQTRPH

Consider `CN(C)CCCNC(=O)[C@@]1(Cc2ccccc2I)c2ccccc2C(=O)N(C2CCCCC2)[C@H]1c1ccc(CO)cc1`, for which the composite z-score amounted to 0.33 with Albumin (Bos taurus); 0.417 in test [2]; 0.227 in test [3]; 0.443 in test [4]; 1.57 in test [5]; 0.653 in test [6]. The composite z-score in the test with Sam68 (KHDRBS1) was 1.31; in test [7], -0.0713; in [8], 1.16; in [9] it was 0.743; in test [10] it was 1.2; in test [11] it was 0.732. For the same compound, the composite z-score in [12] was 1.01; in [13] it was 0.872; in test [14], 0.156; in the test on Lefty1, 0.27; in [16] it was 1.2. For the same compound, the composite Z-score in [1] is 0.56 (inactive). For the same compound, the results for the z-score in [15] and in test [17] were -1.42 and 0.371 (inactive), respectively.

`CC(C)c1nc2cc(Br)ccc2c(=O)o1`: the composite z-score with Albumin (Bos taurus) was 0.915; in test [2], 0.0493; in test [3], -0.0424; in test [4], 0.738; in [5], 0.92; in test [6], 0.0912. The composite z-score is 0.711 in the test with Sam68 (KHDRBS1); -0.552 in [7]; 1.09 in test [8]; 0.405 in test [9]; 0.854 in [10]; 0.224 in test [11]. The composite z-score in [12] was 0.871; in test [13], 0.296; in test [14], -0.357; in the test with Lefty1, -0.0283; in [16] it was 0.834. In addition, in test [1], the composite Z-score was 0.19 (inactive). For the same compound, the z-score was 0.48 in test [15] and 0.672 (inactive) in test [17].

For `CC(C)C(=C=CC[C@H](O)c1ccccc1OCCO)C[C@H](O)COCc1ccccc1`, the composite z-score is 0.435 with Albumin (Bos taurus); -0.122 in test [2]; -0.172 in [3]; 0.736 in [4]; 1.08 in [5]; 0.565 in test [6]. The composite z-score in the test with Sam68 (KHDRBS1) was 0.24; in test [7], -0.163; in test [8], 0.377; in [9] it was 1.12; in test [10], -0.141; in test [11], -0.27. Further, the composite z-score was -0.513 in test [12]; -0.0978 in [13]; 0.107 in test [14]; 0.346 with Lefty1; 0.133 in test [16]. In [1], the composite Z-score was -0.392 (inactive). In addition, the z-score in test [15] was 0.742; in [17], -0.961 (inactive).

In the case of `C=CCOC(=O)[C@H]1[C@@H]2C(=O)O[C@@H](c3ccccc3)[C@@H](c3ccccc3)N2[C@@H](c2ccc(OCCOC(=O)[C@@H]3C[C@@H]4C(=O)N[C@@H](CCCC[N+](C)(C)C)C(=O)N4[C@@H]3c3ccc(O)cc3)cc2)[C@]12C(=O)Nc1ccc(I)cc12`, the composite z-score with Albumin (Bos taurus) is -0.691; in test [2], -0.0647; in [3] it was -0.0267; in [4] it was 0.572; in test [5] it was 1.28; in test [6] it was 0.517. Besides, the composite z-score in the test with Sam68 (KHDRBS1) is 1.29; in [7] it was 1.14; in [8], 1.03; in test [9], 1.08; in [10] it was 0.377; in test [11] it was 0.898. In addition, the composite z-score in test [12] was 0.4; in test [13] it was 1.32; in test [14] it was 1.48; in the test with Lefty1, 1.01; in [16], 0.422. For the same compound, in test [1], the composite Z-score is 0.61 (inactive). The z-score in test [15] is -1.77; in test [17], -2.99 (inactive).

Consider `COc1ccc(C#Cc2ccc3c(c2)[C@]2(C(=O)N3)[C@H](C(=O)O)[C@H]3C(=O)O[C@H](c4ccccc4)[C@H](c4ccccc4)N3[C@@H]2c2ccccc2OCCO)cc1`, for which the composite z-score is 0.594 with Albumin (Bos taurus); -0.301 in [2]; -0.0069 in [3]; 0.509 in test [4]; 1.08 in [5]; 0.387 in [6]. Moreover, the composite z-score with Sam68 (KHDRBS1) was 1.31; in [7], 0.117; in test [8] it was 1.14; in test [9], 3.16; in [10] it was 1.17; in [11] it was 0.352. Besides, the composite z-score in test [12] came out at 0.955; in test [13] it was 1.19; in test [14] it was 1.25; in the test on Lefty1 it was 1.04; in [16], 1.02. The composite Z-score in [1] is 0.493 (inactive). For the same compound, the values for the z-score in test [15] and in [17] were -2.71 and -5.71 (inactive), respectively.

Take `CCCCCCc1nc(Cc2cc(OC)c(OC)c(OC)c2)cc2c1[Si](C(C)C)(C(C)C)O[C@H]2c1ccccc1`: the composite z-score in the test with Albumin (Bos taurus) is -0.261; in test [2] it was -0.0647; in [3] it was -0.166; in test [4] it was -0.117; in [5] it was -0.327; in [6], -0.589. Besides, the composite z-score in the test with Sam68 (KHDRBS1) is 0.523; in test [7], 0.52; in [8] it was 0.118; in test [9], 0.0156; in [10], 0.0994; in [11], -0.148. Further, the composite z-score is 0.146 in [12]; 0.571 in test [13]; 0.675 in [14]; 0.845 in the test with Lefty1; -0.17 in [16]. Further, the composite Z-score in test [1] is 0.688 (inactive). Moreover, the z-score was 0.216 in [15] and 0.555 (inactive) in test [17].
